# Measured values: PubChem BioAssay (NCI)
# About 83,000 compounds went through this panel and 20% of them were active in at least one assay; those are over-represented in the sample as a whole.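 The endpoint reported here, percent growth, reads 100 for growth as untreated, 0 for no net growth and -100 for all cells dead.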 A number with no mark means an inactive call. Activity calls are given as the source filed them. The calls were made as follows: active = growth percent below 10; inactive = the rest.
# System: CAKI-1 renal
# Assay: NCI-60 one-dose screen, 48 h (100 = growth as untreated, 0 = no growth, -100 = all killed)
# Details: 10 µM unless noted
row,Structure (SMILES),growth
1,ClCC(Cl)C1CCC(Cl)C(Cl)C1 (centres undefined),97.2%
2,C=CCC(O)C=C (centres undefined),97.4%
3,CCOC(=O)c1ccc(Nc2sc(C(=O)c3ccc(Br)cc3)c(N)c2C#N)cc1,10.7%
4,CNc1ccccc1C(=O)N/N=C/C=C/c1ccccc1,12.7%
5,CC(C)=CCC[C@@H](C)[C@H]1CC[C@@]2(C)C3=C(CC[C@]12C)[C@@]1(C)CC[C@H](O)C(C)(C)[C@@H]1CC3,99.1%
6,Cc1[nH]nc(C(N)=O)c1[N+](=O)[O-],102%
7,CC(O)C(F)(F)C(F)(F)C(F)(F)F (centres undefined),99.2%
8,CC1(C)CCC(C)(C)NC(=S)N1,100%
9,CCOC(=O)CNC,94.6%
10,CCCCNc1ccc(-c2ccc(NCCCC)cc2)cc1,64.8%
11,O=S(=O)(O)c1ccc(O)c(C2CCCCC2)c1,94.4%
12,C1=NCCc2ccccc21,99.7%
13,C=CC1=NC(C)(C)CC(C)O1 (centres undefined),114%
14,Cc1ccc(NC(=S)N2CCOCC2)cc1C,101%
15,COC(=O)c1cccc([N+](=O)[O-])c1,108%
16,CCN(CC)CCN1CNC(=S)NC1,106%
17,COc1cc2c(c(OC)c1OC)-c1ccc(SC)c(=O)cc1[C@@H](NC1OC(CO)C(O)C(O)C1O)CC2 (some centres undefined),18.7%
18,CCOC(C=O)OCC,97.8%
19,CCOC(=O)CSCCC#N,96%

# System: A498 renal
# Assay: as above
# Details: 10 µM unless noted
row,Structure (SMILES),growth
1,CCN(C(C)=O)c1ccc([N+](=O)[O-])cc1,82.5%
2,O=S(=O)(c1ccc(NC(=S)NCc2cccnc2)cc1)N1CCCCC1,97.3%
3,O=S1(=O)c2ccccc2Oc2ccccc21,99.7%
4,C/C(=N\N=C(/C)c1cccc([N+](=O)[O-])c1)c1cccc([N+](=O)[O-])c1,97.9%
5,OC(CBr)CCBr (centres undefined),97.5%
6,CC(=O)NC(CCc1ccc(Cl)c(Cl)c1)c1cccc(O)c(=O)c1 (centres undefined),36%
7,CCCCCCCCCCCCCCCCCC(=O)NCCNC(=O)CCCCCCCCCCCCCCCCC,101%
8,COC1CC(OC(=O)c2ccc([N+](=O)[O-])cc2)C(COC(=O)c2ccc([N+](=O)[O-])cc2)O1 (centres undefined),83.5%
9,CC(=O)NC(O)C(Cl)Cl (centres undefined),94.3%
10,CC(=O)c1cccc(O)c1,38.3%
11,C1C[S+]2CC[S+]1CC2,105%
12,COC1OC(C(COC(C)=O)OC(C)=O)C(OC(C)=O)C(OC(C)=O)C1OC(C)=O (centres undefined),125%
13,Cn1/c(=N\N=C\c2ccccc2OCCO)sc2ccccc21,103%
14,CC(C)(N)CO[C@H]1C[C@H]2CC[C@@]1(C)C2(C)C,81.7%
15,CCCC(=O)CC(=O)c1ccccc1,70.4%
16,Cc1onc(-c2ccccc2Cl)c1C(=O)Cl,95.9%
17,COC1OC(C(O)C(O)CO)C(O)C(O)C1O (centres undefined),107%
18,Cc1cc(=O)n(Nc2ccccc2)c(O)c1C#N,115%
19,ClCC(Cl)C1CCC(Cl)C(Cl)C1 (centres undefined),85.5%

row,Structure (SMILES),growth
1,C=CCC(O)C=C (centres undefined),88.7%
2,CCOC(=O)c1ccc(Nc2sc(C(=O)c3ccc(Br)cc3)c(N)c2C#N)cc1,-8.46% (active)
3,CNc1ccccc1C(=O)N/N=C/C=C/c1ccccc1,-8.31% (active)
4,CC(C)=CCC[C@@H](C)[C@H]1CC[C@@]2(C)C3=C(CC[C@]12C)[C@@]1(C)CC[C@H](O)C(C)(C)[C@@H]1CC3,114%
5,Cc1[nH]nc(C(N)=O)c1[N+](=O)[O-],78.4%
6,CC(O)C(F)(F)C(F)(F)C(F)(F)F (centres undefined),120%
7,CC1(C)CCC(C)(C)NC(=S)N1,112%
8,CCOC(=O)CNC,83.1%
9,CCCCNc1ccc(-c2ccc(NCCCC)cc2)cc1,59.7%
10,O=S(=O)(O)c1ccc(O)c(C2CCCCC2)c1,66.3%
11,C1=NCCc2ccccc21,59.9%
12,C=CC1=NC(C)(C)CC(C)O1 (centres undefined),98.3%
13,Cc1ccc(NC(=S)N2CCOCC2)cc1C,105%
14,COC(=O)c1cccc([N+](=O)[O-])c1,92.9%
15,CCN(CC)CCN1CNC(=S)NC1,105%
16,COc1cc2c(c(OC)c1OC)-c1ccc(SC)c(=O)cc1[C@@H](NC1OC(CO)C(O)C(O)C1O)CC2 (some centres undefined),-14.3% (active)
17,CCOC(C=O)OCC,93.3%
18,CCOC(=O)CSCCC#N,83.1%

# System: CCRF-CEM leukemia
# Assay: as above
# Details: 10 µM unless noted
row,Structure (SMILES),growth
1,CCN(C(C)=O)c1ccc([N+](=O)[O-])cc1,98.9%
2,O=S(=O)(c1ccc(NC(=S)NCc2cccnc2)cc1)N1CCCCC1,29%
3,O=S1(=O)c2ccccc2Oc2ccccc21,127%
4,C/C(=N\N=C(/C)c1cccc([N+](=O)[O-])c1)c1cccc([N+](=O)[O-])c1,96.5%
5,OC(CBr)CCBr (centres undefined),88.2%
6,CC(=O)NC(CCc1ccc(Cl)c(Cl)c1)c1cccc(O)c(=O)c1 (centres undefined),4.93% (active)
7,CCCCCCCCCCCCCCCCCC(=O)NCCNC(=O)CCCCCCCCCCCCCCCCC,61.9%
8,COC1CC(OC(=O)c2ccc([N+](=O)[O-])cc2)C(COC(=O)c2ccc([N+](=O)[O-])cc2)O1 (centres undefined),98.1%
9,CC(=O)NC(O)C(Cl)Cl (centres undefined),99.4%
10,CC(=O)c1cccc(O)c1,106%
11,C1C[S+]2CC[S+]1CC2,89.9%
12,COC1OC(C(COC(C)=O)OC(C)=O)C(OC(C)=O)C(OC(C)=O)C1OC(C)=O (centres undefined),104%
13,Cn1/c(=N\N=C\c2ccccc2OCCO)sc2ccccc21,93.3%
14,CC(C)(N)CO[C@H]1C[C@H]2CC[C@@]1(C)C2(C)C,105%
15,CCCC(=O)CC(=O)c1ccccc1,97.5%
16,Cc1onc(-c2ccccc2Cl)c1C(=O)Cl,90.9%
17,COC1OC(C(O)C(O)CO)C(O)C(O)C1O (centres undefined),95.4%

row,Structure (SMILES),growth
1,Cc1cc(=O)n(Nc2ccccc2)c(O)c1C#N,99.8%
2,ClCC(Cl)C1CCC(Cl)C(Cl)C1 (centres undefined),97.5%
3,C=CCC(O)C=C (centres undefined),94.1%
4,CCOC(=O)c1ccc(Nc2sc(C(=O)c3ccc(Br)cc3)c(N)c2C#N)cc1,12.8%
5,CNc1ccccc1C(=O)N/N=C/C=C/c1ccccc1,12%
6,CC(O)C(F)(F)C(F)(F)C(F)(F)F (centres undefined),108%
7,CC1(C)CCC(C)(C)NC(=S)N1,102%
8,CCCCNc1ccc(-c2ccc(NCCCC)cc2)cc1,51.9%
9,O=S(=O)(O)c1ccc(O)c(C2CCCCC2)c1,110%
10,C1=NCCc2ccccc21,96.8%
11,C=CC1=NC(C)(C)CC(C)O1 (centres undefined),95.7%
12,Cc1ccc(NC(=S)N2CCOCC2)cc1C,109%
13,COC(=O)c1cccc([N+](=O)[O-])c1,104%
14,COc1cc2c(c(OC)c1OC)-c1ccc(SC)c(=O)cc1[C@@H](NC1OC(CO)C(O)C(O)C1O)CC2 (some centres undefined),4.92% (active)
15,CCOC(C=O)OCC,99.1%
16,CCOC(=O)CSCCC#N,102%
